# Experimental data published in PubChem BioAssay (EPA / NIEHS).
# Inconclusive results are not listed. Activity calls are given as the source filed them. How the source made its calls: active means hit-call score of the fitted dose curve at least 0.9, where 1 is the maximum; inconclusive means response in the unintended direction; inactive means score below 0.9.
# What was measured:
# [1] = target: Nuclear receptor subfamily 1 group I member 2 (Homo sapiens) (UniProt O75469); experiment: NVS_NR_hPXR: NovaScreen (NVS) Nuclear Receptor Binding Assay for human Pregnane X Receptor (PXR) (AID 2283365);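 further: a drop in FRET signal versus DMSO baseline means the compound binds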
# Procedure, shortened: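 Cell-free TR-FRET binding assay with extracted human PXR protein, read 2 h after dosing. Primary screen run in duplicate at 25 uM, actives followed in concentration series; loss of signal fitted against DMSO baseline.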
# [2] = target: Estrogen receptor beta (Homo sapiens) (UniProt Q92731); experiment: OT_ER_ERbERb_0480: Odyssey Thera (OT) 8-hour HEK293T Protein-Complementation Assay for Estrogen Receptor-beta/-beta Homodimer (AID 2283357);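 further: active means signal gain over DMSO baseline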
# Procedure, shortened: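 Readout: increase in mean fluorescence intensity (nucleus for agonists; nucleus plus cytoplasm for antagonists) relative to DMSO, from a reporter-fragment complementation of human ER-beta LBD homodimer in HEK293T cells dosed 8 hours.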
# [3] = target: Peroxisome proliferator-activated receptor gamma (Homo sapiens) (UniProt P37231); experiment: NVS_NR_hPPARg: NovaScreen (NVS) Nuclear Receptor Binding Assay for human Peroxisome Proliferator-activated Receptor gamma (PPARg) (AID 2283370)
# Procedure, shortened: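 Cell-free fluorescence polarization binding to human PPARg protein, read 2 h after dosing. Primary screen in duplicate at 25 uM, actives followed in concentration series; loss of signal relative to DMSO scored.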
# [4] = target: human Norepinephrine Transporter (NET), SLC6A2 (gene 6530) (UniProt P23975); experiment: NVS_TR_hNET: NovaScreen (NVS) Transporter Assay for human Norepinephrine Transporter (NET) (AID 2283377);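 further: cell-free membrane protein extracted from CHO cells expressing human NET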
# Procedure, shortened: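 Radioligand binding to human NET in cell-free CHO-derived protein preparations, read by filter-based scintillation counting 1 hour after dosing. Loss of signal versus DMSO baseline indicated displacement; primary screening in duplicate at 25 uM, actives then titrated.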
# [5] = target: guinea pig Sigma Receptor, Non-selective Binding, SIGMAR1 (gene 100135589) (UniProt Q60492); experiment: NVS_OR_gSIGMA_NonSelective: NovaScreen (NVS) Nuclear Receptor Binding Assay for guinea pig Sigma Receptor, Non-selective Binding (AID 2283367)
# Procedure, shortened: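 Guinea pig brain membranes, cell-free radioligand binding; read 1 h after dosing by filter-based scintillation counting. Loss of signal vs DMSO baseline taken as displacement. Primary screen single concentration 25 uM in duplicate; actives retested in concentration series.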
# [6] = test system: guinea pig Dopamine Transporter (DAT), gene 100714898; experiment: NVS_TR_gDAT: NovaScreen (NVS) Transporter Assay for guinea pig Dopamine Transporter (DAT) (AID 2283369);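 further: active compounds lower bound radioligand signal relative to DMSO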
# Procedure, shortened: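 Guinea pig striatal membranes, cell-free radioligand binding with filter-based scintillation counting, read 2 h after dosing. Loss of signal versus DMSO baseline; single-concentration primary (25 uM) then concentration-response up to 50 uM.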
# [7] = target: human Dopamine Transporter (DAT), SLC6A3 (gene 6531) (UniProt Q01959); experiment: NVS_TR_hDAT: NovaScreen (NVS) Transporter Assay for human Dopamine Transporter (DAT) (AID 2283374);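 further: activity means loss of bound radioligand signal relative to DMSO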
# Procedure, shortened: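 Cell-free radioligand binding to extracted human DAT protein, read 1 h after dosing by filter-based scintillation counting. Loss of specific binding scored against DMSO baseline; primary screen in duplicate at 25 uM, actives then run in concentration series.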
# [8] = target: rat Serotonin Transporter (SERT), Slc6a4 (gene 25553) (UniProt P31652); experiment: NVS_TR_rSERT: NovaScreen (NVS) Transporter Assay for rat Serotonin Transporter (SERT) (AID 2283375)
# Procedure, shortened: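 Rat forebrain membranes; radioligand displacement at SERT read by filter-based scintillation counting, 1 h after dosing. Screened in duplicate at 25 uM, actives then run in concentration series; loss of signal versus DMSO baseline.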
# [9] = target: human Thyroid Receptor Alpha (TRa), THRA (gene 7067) (UniProt P10827); experiment: NVS_NR_hTRa_Antagonist: NovaScreen (NVS) Nuclear Receptor Binding Assay for human Thyroid Receptor Alpha Antagonism (TRa) (AID 2283362);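 further: activity is loss of signal relative to DMSO baseline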
# Procedure, shortened: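 Cell-free AlphaLISA chemiluminescent binding read 1 h after dosing, antagonist mode; signal loss versus DMSO baseline. Primary screen in duplicate at 25 uM, then concentration series for actives.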
# [10] = target: Retinoic acid receptor alpha (Homo sapiens) (UniProt P10276); experiment: NVS_NR_hRARa_Agonist: NovaScreen (NVS) Nuclear Receptor Binding Assay for human Retinoic Acid Alpha Receptor Agonism (RAR) (AID 2283361)
# Procedure, shortened: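 Cell-free TR-FRET binding read-out with extracted human RARα protein, read 2 h after compound addition. Gain of signal scored against DMSO baseline. Primary screen at a single 25 uM in duplicate; actives then retested in concentration series.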
# [11] = target: Glucocorticoid receptor (Homo sapiens) (UniProt P04150); experiment: NVS_NR_hGR: NovaScreen (NVS) Nuclear Receptor Binding Assay for human Glucocorticoid Receptor (GR) (AID 2283363)
# Procedure, shortened: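 Cell-free radioligand binding with extracted receptor protein, read by filter-based scintillation counting 16 hours after dosing. Loss of specific signal versus DMSO baseline was scored. Primary screen ran in duplicate at 25 uM; actives were followed up in concentration series.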
# [12] = target: human Adenosine Transporter (Adot), SLC29A1 (gene 2030) (UniProt Q99808); experiment: NVS_TR_hAdoT: NovaScreen (NVS) Transporter Assay for human Adenosine Transporter (Adot) (AID 2283368)
# Procedure, shortened: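 U937-derived membranes, cell-free radioligand binding, filter scintillation 1 h after dosing. 25 uM duplicate screen; hits (e.g. 30% inhibition) run in concentration-response up to 50 uM; loss of signal versus DMSO.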
# [13] = test system: rat Norepinephrine Transporter (NET), gene 83511; experiment: NVS_TR_rNET: NovaScreen (NVS) Transporter Assay for rat Norepinephrine Transporter (NET) (AID 2283373)
# Procedure, shortened: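 Rat forebrain membranes; radioligand binding measured by filter-based scintillation counting 1 hour after dosing. Loss of specific binding versus DMSO baseline scored; primary screen in duplicate at 25 uM, actives followed up in concentration series.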
# Sequence of Peroxisome proliferator-activated receptor gamma (Homo sapiens) (P37231 whole entry, looked up): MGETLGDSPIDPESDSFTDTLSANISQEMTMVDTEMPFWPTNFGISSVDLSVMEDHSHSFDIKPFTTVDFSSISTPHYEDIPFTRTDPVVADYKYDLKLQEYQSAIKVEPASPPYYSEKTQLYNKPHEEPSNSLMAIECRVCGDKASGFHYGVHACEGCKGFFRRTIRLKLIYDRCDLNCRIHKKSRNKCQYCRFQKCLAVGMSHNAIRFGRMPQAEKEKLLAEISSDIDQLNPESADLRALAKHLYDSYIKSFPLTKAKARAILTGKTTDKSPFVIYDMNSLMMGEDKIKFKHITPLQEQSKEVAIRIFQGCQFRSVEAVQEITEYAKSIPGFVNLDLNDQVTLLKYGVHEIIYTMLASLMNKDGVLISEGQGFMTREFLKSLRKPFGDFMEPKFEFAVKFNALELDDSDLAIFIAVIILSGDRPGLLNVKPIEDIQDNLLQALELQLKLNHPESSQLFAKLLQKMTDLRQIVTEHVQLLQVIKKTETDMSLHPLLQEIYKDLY
# Sequence of human Dopamine Transporter (DAT), SLC6A3 (gene 6531) (Q01959 whole entry, looked up): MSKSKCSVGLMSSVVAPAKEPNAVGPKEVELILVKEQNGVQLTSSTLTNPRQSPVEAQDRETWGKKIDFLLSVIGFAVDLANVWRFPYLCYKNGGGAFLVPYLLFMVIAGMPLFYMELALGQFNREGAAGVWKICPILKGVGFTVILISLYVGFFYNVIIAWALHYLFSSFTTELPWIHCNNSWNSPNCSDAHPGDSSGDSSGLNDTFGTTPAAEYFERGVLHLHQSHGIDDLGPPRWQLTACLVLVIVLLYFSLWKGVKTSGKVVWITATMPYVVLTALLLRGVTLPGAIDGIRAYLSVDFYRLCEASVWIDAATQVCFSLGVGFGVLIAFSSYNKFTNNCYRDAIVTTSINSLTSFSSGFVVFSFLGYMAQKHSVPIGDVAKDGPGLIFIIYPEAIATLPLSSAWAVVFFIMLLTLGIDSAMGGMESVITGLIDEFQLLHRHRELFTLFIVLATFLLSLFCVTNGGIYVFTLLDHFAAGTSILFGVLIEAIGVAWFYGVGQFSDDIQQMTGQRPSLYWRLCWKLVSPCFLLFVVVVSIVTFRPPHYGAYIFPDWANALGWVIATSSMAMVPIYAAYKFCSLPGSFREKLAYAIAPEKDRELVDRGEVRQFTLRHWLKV
# Sequence of human Norepinephrine Transporter (NET), SLC6A2 (gene 6530) (P23975 whole entry, looked up): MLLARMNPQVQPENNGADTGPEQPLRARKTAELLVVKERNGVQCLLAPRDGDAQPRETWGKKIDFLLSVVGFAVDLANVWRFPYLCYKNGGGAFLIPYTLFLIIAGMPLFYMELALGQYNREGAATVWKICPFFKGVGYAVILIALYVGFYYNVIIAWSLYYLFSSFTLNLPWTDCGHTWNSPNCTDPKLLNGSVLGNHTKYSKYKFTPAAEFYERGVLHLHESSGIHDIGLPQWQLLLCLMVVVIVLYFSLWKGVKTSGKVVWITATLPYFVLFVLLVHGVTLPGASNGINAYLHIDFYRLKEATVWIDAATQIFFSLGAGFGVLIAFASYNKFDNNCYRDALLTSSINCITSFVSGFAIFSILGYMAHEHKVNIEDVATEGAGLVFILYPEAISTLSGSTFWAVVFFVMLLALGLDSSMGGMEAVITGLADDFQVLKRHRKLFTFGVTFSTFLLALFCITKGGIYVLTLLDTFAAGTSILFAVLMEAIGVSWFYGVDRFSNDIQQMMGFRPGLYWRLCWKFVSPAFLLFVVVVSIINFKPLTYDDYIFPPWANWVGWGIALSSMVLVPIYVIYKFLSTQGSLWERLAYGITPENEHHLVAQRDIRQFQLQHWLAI
# Sequence of Estrogen receptor beta (Homo sapiens) (Q92731 whole entry, looked up, the tested form may be a part): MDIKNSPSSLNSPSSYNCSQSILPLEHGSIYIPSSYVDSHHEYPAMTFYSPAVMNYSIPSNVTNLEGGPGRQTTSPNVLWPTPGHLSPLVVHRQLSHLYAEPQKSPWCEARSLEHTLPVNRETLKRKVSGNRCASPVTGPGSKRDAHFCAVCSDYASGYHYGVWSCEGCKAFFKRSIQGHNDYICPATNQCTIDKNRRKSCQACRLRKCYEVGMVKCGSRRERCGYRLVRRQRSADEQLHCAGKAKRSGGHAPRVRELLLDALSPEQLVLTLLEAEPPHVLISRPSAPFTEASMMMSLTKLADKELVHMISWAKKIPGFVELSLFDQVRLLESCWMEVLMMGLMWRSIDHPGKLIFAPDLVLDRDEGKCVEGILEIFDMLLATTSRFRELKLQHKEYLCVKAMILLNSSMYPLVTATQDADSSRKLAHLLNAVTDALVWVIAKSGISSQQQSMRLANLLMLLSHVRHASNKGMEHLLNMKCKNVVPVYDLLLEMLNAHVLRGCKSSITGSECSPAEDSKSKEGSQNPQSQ
# Sequence of Glucocorticoid receptor (Homo sapiens) (P04150 whole entry, looked up): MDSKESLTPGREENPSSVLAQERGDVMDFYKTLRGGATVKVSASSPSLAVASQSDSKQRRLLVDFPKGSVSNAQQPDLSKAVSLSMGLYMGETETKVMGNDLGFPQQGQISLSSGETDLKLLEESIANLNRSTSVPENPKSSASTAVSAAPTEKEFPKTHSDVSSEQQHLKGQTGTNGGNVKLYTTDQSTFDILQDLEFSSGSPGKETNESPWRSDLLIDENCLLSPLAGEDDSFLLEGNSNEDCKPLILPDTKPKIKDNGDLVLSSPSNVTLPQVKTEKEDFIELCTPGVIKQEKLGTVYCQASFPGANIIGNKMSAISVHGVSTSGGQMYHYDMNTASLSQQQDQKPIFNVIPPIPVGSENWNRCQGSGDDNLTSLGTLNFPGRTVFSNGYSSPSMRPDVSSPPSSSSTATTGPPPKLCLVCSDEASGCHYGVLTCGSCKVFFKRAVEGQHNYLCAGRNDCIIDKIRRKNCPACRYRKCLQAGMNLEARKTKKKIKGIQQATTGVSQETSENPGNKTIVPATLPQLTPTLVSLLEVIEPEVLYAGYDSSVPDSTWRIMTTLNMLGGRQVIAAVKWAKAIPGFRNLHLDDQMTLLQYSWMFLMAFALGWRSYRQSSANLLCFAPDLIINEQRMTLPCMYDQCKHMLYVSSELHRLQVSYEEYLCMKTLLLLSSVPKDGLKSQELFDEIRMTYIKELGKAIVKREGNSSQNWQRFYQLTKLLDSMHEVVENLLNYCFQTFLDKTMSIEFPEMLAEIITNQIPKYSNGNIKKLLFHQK
# Sequence of Nuclear receptor subfamily 1 group I member 2 (Homo sapiens) (O75469 whole entry, looked up): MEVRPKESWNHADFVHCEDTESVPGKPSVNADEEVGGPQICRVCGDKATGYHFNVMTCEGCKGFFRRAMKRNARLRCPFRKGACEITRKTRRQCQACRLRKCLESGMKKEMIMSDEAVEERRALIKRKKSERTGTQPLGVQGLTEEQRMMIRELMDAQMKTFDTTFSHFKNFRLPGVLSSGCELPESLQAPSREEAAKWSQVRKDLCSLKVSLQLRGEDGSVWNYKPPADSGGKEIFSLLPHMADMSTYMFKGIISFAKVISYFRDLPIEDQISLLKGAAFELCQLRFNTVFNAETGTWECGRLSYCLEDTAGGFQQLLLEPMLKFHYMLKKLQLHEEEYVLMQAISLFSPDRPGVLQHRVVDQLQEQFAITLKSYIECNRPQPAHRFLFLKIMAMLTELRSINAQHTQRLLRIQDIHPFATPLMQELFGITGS
# Sequence of human Thyroid Receptor Alpha (TRa), THRA (gene 7067) (P10827 whole entry, looked up): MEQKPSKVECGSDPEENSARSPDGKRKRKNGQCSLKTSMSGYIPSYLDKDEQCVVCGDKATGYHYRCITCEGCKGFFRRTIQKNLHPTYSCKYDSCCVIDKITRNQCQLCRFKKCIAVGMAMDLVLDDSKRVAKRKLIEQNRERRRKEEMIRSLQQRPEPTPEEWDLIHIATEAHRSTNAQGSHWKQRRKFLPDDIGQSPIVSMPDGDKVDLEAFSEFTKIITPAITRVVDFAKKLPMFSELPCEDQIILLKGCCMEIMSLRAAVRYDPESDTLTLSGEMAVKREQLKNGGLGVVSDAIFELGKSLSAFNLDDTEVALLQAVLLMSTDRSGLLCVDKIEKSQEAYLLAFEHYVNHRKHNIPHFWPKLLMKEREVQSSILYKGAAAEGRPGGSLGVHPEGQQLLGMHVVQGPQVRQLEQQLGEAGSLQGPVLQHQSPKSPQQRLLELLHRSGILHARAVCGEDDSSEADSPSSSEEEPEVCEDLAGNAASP
# Sequence of guinea pig Sigma Receptor, Non-selective Binding, SIGMAR1 (gene 100135589) (Q60492 whole entry, looked up): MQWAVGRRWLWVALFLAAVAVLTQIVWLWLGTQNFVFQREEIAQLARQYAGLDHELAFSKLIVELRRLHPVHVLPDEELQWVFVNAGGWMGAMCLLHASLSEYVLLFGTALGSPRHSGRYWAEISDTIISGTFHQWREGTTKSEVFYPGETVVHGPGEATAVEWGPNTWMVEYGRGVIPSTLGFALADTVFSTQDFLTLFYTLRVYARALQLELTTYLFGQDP
# Sequence of human Adenosine Transporter (Adot), SLC29A1 (gene 2030) (Q99808 whole entry, looked up): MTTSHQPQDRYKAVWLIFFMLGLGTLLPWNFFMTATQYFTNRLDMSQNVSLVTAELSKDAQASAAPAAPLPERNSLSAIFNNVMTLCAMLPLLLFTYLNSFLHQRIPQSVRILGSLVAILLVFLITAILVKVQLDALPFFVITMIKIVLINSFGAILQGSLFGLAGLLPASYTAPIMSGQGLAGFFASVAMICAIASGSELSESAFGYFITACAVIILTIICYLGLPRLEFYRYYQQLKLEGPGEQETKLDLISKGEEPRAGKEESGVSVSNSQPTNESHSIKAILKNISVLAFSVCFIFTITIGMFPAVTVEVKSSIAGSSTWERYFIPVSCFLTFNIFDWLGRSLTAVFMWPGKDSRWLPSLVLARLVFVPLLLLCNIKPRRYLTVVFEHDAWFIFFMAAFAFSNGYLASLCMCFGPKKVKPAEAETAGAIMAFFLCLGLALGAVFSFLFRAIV
compound,measurement,setting,value
CC(=O)CC(c1ccccc1)c1c(O)c2ccccc2oc1=O (stereo unspecified),outcome,[1],inactive
O=C1O[C@H]([C@H](O)CO)C(O)=C1O,outcome,[2],inactive
same,outcome,[3],inactive
O=C(O)CN(CC(=O)O)CC(=O)O,outcome,[4],inactive
Cn1cnc2c1c(=O)[nH]c(=O)n2C,outcome,[5],inactive
same,AC50,[6],10.5 µM (active)
same,outcome,[3],inactive
same,outcome,[7],inactive
same,AC50,[8],2.36 µM (active)
CC(C)NCC(O)c1ccc(O)c(O)c1 (stereo unspecified),outcome,[2],inactive
same,outcome,[9],inactive
same,AC50,[3],9.71 µM (active)
same,AC50,[7],11.1 µM (active)
same,outcome,[4],inactive
OCC(O)CO,AC50,[3],0.00229 µM (active)
O=C(O)c1cccnc1,outcome,[2],inactive
CC(=O)[C@@]1(O)CC[C@H]2[C@@H]3CCC4=CC(=O)CC[C@]4(C)[C@H]3CC[C@@]21C,outcome,[2],inactive
same,outcome,[10],inactive
same,outcome,[1],inactive
S=c1[nH]c2ccccc2s1,outcome,[2],inactive
same,outcome,[11],inactive
same,outcome,[3],inactive
same,AC50,[4],13.6 µM (active)
COC(=O)[C@H]1[C@H]2C[C@@H]3c4[nH]c5cc(OC)ccc5c4CCN3C[C@H]2C[C@@H](OC(=O)c2cc(OC)c(OC)c(OC)c2)[C@@H]1OC,AC50,[12],6.6 µM (active)
same,AC50,[4],5.72 µM (active)
NC=O,outcome,[2],inactive
O=C(O)c1[nH]n(-c2ccc(S(=O)(=O)O)cc2)c(=O)c1N=Nc1ccc(S(=O)(=O)O)cc1,outcome,[9],inactive
CC(C)(O)c1ccc(CNC(=O)c2cccnc2Oc2ccc(F)cc2)cc1,AC50,[12],34.7 µM (active)
CCCCC(CC)COP(=O)(OCC(CC)CCCC)OCC(CC)CCCC (stereo unspecified),outcome,[11],inactive
same,outcome,[6],inactive
same,outcome,[3],inactive
same,outcome,[7],inactive
O=C1NC(=O)C(c2ccccc2)(c2ccccc2)N1,outcome,[9],inactive
same,outcome,[1],inactive
same,AC50,[7],5.81 µM (active)
C=CCc1ccc(OC)c(OC)c1,outcome,[2],inactive
same,outcome,[3],inactive
CC(C)c1cccc(C(C)C)c1NC(=O)NS(=O)(=O)c1cc(C(C)(C)O)co1,outcome,[2],inactive
CCCCC(CC)CO (stereo unspecified),outcome,[2],inactive
same,AC50,[3],0.00905 µM (active)
CO[C@@H]1COCC[C@@H]1N[C@@H]1CC[C@@](C(=O)N2CCc3ncc(C(F)(F)F)cc3C2)(C(C)C)C1,outcome,[2],inactive
same,AC50,[5],1.94 µM (active)
same,AC50,[3],15.8 µM (active)
CC(=O)OCC(COC(C)=O)OC(C)=O,outcome,[2],inactive
CCCCOC(=O)CCCCC(=O)OCCCC,outcome,[11],inactive
CN(C)C(=O)NC1(c2ccccc2)CCN(CC[C@@]2(c3ccc(F)c(F)c3)CN(C(=O)c3ccccc3)CCO2)CC1,outcome,[1],inactive
same,outcome,[3],inactive
same,outcome,[4],inactive
CC(COCC(C)OC(=O)c1ccccc1)OC(=O)c1ccccc1 (stereo unspecified),outcome,[2],inactive
same,outcome,[6],inactive
same,AC50,[7],19.2 µM (active)
CC(=O)OC1CC(C)OC(C)O1 (stereo unspecified),outcome,[2],inactive
CC(=O)O[C@]1(C(C)=O)CC[C@H]2[C@@H]3C=C(Cl)C4=CC(=O)[C@@H]5C[C@@H]5[C@]4(C)[C@H]3CC[C@@]21C,outcome,[2],inactive
same,outcome,[1],inactive
Cc1cc(Cc2ccc(N)c(C)c2)ccc1N,AC50,[2],67.6 µM (active)
same,outcome,[9],inactive
same,outcome,[11],inactive
same,outcome,[13],inactive
same,AC50,[7],8.53 µM (active)
same,AC50,[4],6.22 µM (active)
C/C=C/c1ccc(OC)cc1,outcome,[2],inactive
